PubChem BioAssay AID449762 (Southern Research Specialized Biocontainment Screening …, 2010)
The campaign covered roughly 330,000 compounds. About 1,900 (0.58%) were called active. Roughly 4% stayed inconclusive and do not appear here. A selection follows. Potency and affinity values are given separately. Unmarked numbers belong to inactive results. Cut-off read from the data, not from the text of the source: inconclusive = inhibition above about 70% without an active follow-up result; inactive = below that.

Experiment: M. tuberculosis growth inhibition, HTS (AID 449762);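 note: bacterial growth assessed after seven days of incubation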
Conditions: M. tuberculosis H37Rv growth inhibition, 7H9 media; at 25 µM; hits give high values
Compound `CC(C)(C)c1ccccc1OCCOCCNCc1ccccc1` has an inhibition of 2.6%.
With `Cc1ccc(S(=O)(=O)n2ccc3c(OCCOCCSCC(NC(=O)OC(C)(C)C)C(=O)O)cccc32)cc1` (stereo not given) the inhibition was 0.6%.
`O=C(CSc1nc2ccccc2[nH]1)Nc1ccc2[nH]c(=O)[nH]c2c1` gave an inhibition of 8.79%.
`CC(=O)Nc1ccc(NC(=O)CSc2ncnc3sc(C)c(C)c23)cc1` gave an inhibition of -0.3%.
`CNc1nc(-c2ccc3c(c2)CCN3C(=O)c2ccccc2F)c(C)s1` showed an inhibition of 9.7%.
Work on `O=C1/C(=C/c2ccccn2)SC(=S)N1NS(=O)(=O)c1ccccc1` yielded an inhibition of 5.72%.
`CCC(=O)NCCCCCCNC(=O)CC` gave an inhibition of 0.18%.
Compound `CCC(=O)NCCCCCCCCCNC(=O)CC` has an inhibition of -4.93%.
For `C=CCn1c(SCC(=O)Nc2ccccc2F)nnc1C(C)NC(=O)c1ccccc1F` (stereo not given), the inhibition was -12.4%.
For `Cc1ccc(-c2c(C)n([O-])c3c([n+]2=O)CCCCC3)cc1`, the inhibition was -3.38%.
Work on `CCCCSc1nnc([C@H](CC(C)C)NC(=O)OC(C)(C)C)o1` yielded an inhibition of -2.58%.
In the case of `CC(C)C[C@H](NC(=O)OC(C)(C)C)c1nnc(SCc2ccccc2)o1`, the inhibition is reported as -3.57%.
`COc1ccc(C)cc1S(=O)(=O)NCc1cccs1` gave an inhibition of 1.39%.
For `O=C(NCCc1ccc(Cl)cc1)c1ccc(OCC2CCCO2)cc1` (stereo not given), the inhibition was 5.17%.
For `O=C(NC1CCCCC1)N1CCN(Cc2nc3ccccc3c(=O)[nH]2)CC1`, the inhibition was -4.69%.
Work on `COc1ccc(NC(=S)NC(=O)C2CCC2)cc1` yielded an inhibition of -0.22%.
`CC(=O)Nc1ccc(NC(=S)NC(=O)C2CCCC2)cc1` gave an inhibition of -8.34%.
`Cn1nc(C(F)(F)F)c(C(=O)Nc2ccc(F)cc2F)c1Sc1ccc(Cl)cc1` showed an inhibition of -9.99%.
For `COc1cc(-c2ccc3oc(-c4ccsc4)cc3c2)cc(OC)c1OC`, the inhibition was 0.64%.
Work on `COc1ccc(-c2ccc3oc(-c4ccsc4)cc(=O)c3c2)cc1F` yielded an inhibition of -0.47%.
For `O=C1c2ccccc2C(=O)N1CCc1csc(-c2cccc(F)c2)n1`, the inhibition was 3.85%.
`COC(=O)CC1C(=O)NCCN1C(=O)c1ccccc1` (stereo not given) gave an inhibition of -6.14%.
In the case of `Brc1ccc2nc(N3CCN(c4ccccc4)CC3)sc2c1`, the inhibition is reported as -4.96%.
Work on `Brc1cccc2sc(N3CCCC3)nc12` yielded an inhibition of 6.95%.
Compound `COc1ccc(C(=O)Nc2ccccc2C(=O)NCCN2CCOCC2)cc1OC` has an inhibition of 4.9%.
In the case of `O=C(COC(=O)c1ccc2c(c1)OCCO2)Nc1cccc(S(=O)(=O)N2CCOCC2)c1`, the inhibition is reported as 9.61%.
`COc1ccccc1C(=O)NNC(=O)CCC(=O)NCc1ccccc1` showed an inhibition of -3.02%.
In the case of `COc1ccccc1C(=O)NCc1ccccc1`, the inhibition is reported as 10.8%.
For `COCCNC(=S)N/N=C(\C)c1ccccc1OC`, the inhibition was -6.36%.
In the case of `C/C(=N\NC(=S)NCc1ccccc1)c1ccc(Br)cc1`, the inhibition is reported as 6.33%.
With `CSc1ccccc1NC(=O)Nc1cccc(F)c1` the inhibition was 1.3%.
With `CC(C)(C)N(Cc1ccccc1)C(=O)COC(=O)CNC(=O)c1ccco1` the inhibition was 5.79%.
Compound `CC(C)C(NC(=O)c1cccs1)C(=O)NC1=NCCS1` (stereo not given) has an inhibition of -3.72%.
Compound `COc1cc(OC)cc(C(=O)N[C@H](C(=O)Nc2nc3ccc(S(C)(=O)=O)cc3s2)C(C)C)c1` has an inhibition of 10.5%.
With `CCOC(=O)c1sc(NC(=O)c2cc3ccccc3o2)nc1C` the inhibition was 3.64%.
Compound `CCOC(=O)c1csc(NC(=O)c2cc(=O)c3ccccc3o2)n1` has an inhibition of -0.69%.
Compound `COc1cc(/C=N/Nc2nc(Nc3ccccc3)nc(-n3nc(C)cc3C)n2)cc(OC)c1OC` has an inhibition of 10.6%.
`COc1cccc(/C=N/Nc2nc(N3CCCC3)nc(N3CCCC3)n2)c1O` gave an inhibition of 3.67%.
For `COc1ccc(NC(=S)N2CCC(N(C)CCN3CCOCC3)CC2)cc1`, the inhibition was 2.62%.
Compound `COc1ccccc1C(=O)NCCC(=O)N1CCN(c2ccccc2O)CC1` has an inhibition of 1.15%.
For `COc1ccc(-c2csc3ncnc(N4CCN(c5ccccc5Cl)CC4)c23)cc1`, the inhibition was 50.3%.
Work on `COc1ccc(-c2nc3scc(-c4ccc(OC)c(OC)c4)c3c(=O)o2)cc1` yielded an inhibition of 11.9%.
In the case of `COc1ccc(-c2csc3nc(-c4ccccc4F)oc(=O)c23)cc1`, the inhibition is reported as -1.39%.
Work on `CCOc1ccccc1N1CCN(c2ncnc3scc(-c4ccc(OC)cc4)c23)CC1` yielded an inhibition of -0.51%.
With `CCN(CC)c1ccc(C2C(C(C)=O)C(=O)CC(C)(O)C2C(C)=O)cc1` (stereo not given) the inhibition was -4.35%.
Compound `C1CN(c2nc3nonc3nc2N2C[C@H]3CC[C@H]2C3)CCS1` has an inhibition of -11%.
Work on `CCNC(=S)N(CCc1c(C)[nH]c2ccccc12)Cc1cccnc1` yielded an inhibition of -3.56%.
In the case of `CN1CCN(C(=O)CCN2C(=O)/C(=C\c3ccccc3F)SC2=S)CC1`, the inhibition is reported as -5.52%.
With `COc1ccc(-c2c(C#Cc3ccsc3)c3cc(Br)ccc3n2C)cc1` the inhibition was 8.44%.
For `COc1ccc(C#Cc2c(-c3ccccc3)n(C)c3ccccc23)cc1`, the inhibition was 6.76%.
`COc1cc(CNCc2ccccc2)cc(Cl)c1OC` gave an inhibition of -0.38%.
With `COc1cc(CNCCO)cc(Cl)c1OCc1ccccc1Cl` the inhibition was 1.99%.
For `CCN(C(=O)c1cnc2scc(C)n2c1=O)c1ccccc1C`, the inhibition was -2.4%.
Work on `COc1ccc(NC(=O)CC(Cc2ccc(Cl)cc2)C(=O)O)cc1` (stereo not given) yielded an inhibition of 1.62%.
`Cc1cccc(C)c1NC(=O)CN(C)C(=O)c1ccccc1Cc1ccccc1` showed an inhibition of 2.81%.
`Cc1cc(C)n2nc(SCC(=O)NC(=O)c3ccccc3Cl)nc2n1` showed an inhibition of 1.71%.
For `CC(C)(C)c1nn(-c2ccccc2)c2[nH]c(=O)c(CNc3ccc4c(c3)OCCO4)cc12`, the inhibition was 52.8%.
`Cc1nn(-c2ccccc2)c2[nH]c(=O)c(CNCc3ccc4c(c3)OCO4)cc12` showed an inhibition of -4.36%.
`Cc1ccccc1NC(=O)C1CCN(S(=O)(=O)c2cccc3nonc23)CC1` gave an inhibition of 4.17%.
With `CCC[C@@H]1C[C@@H](C(=O)N[C@H]([C@@H](C)O)[C@H]2O[C@H](SC)[C@H](O)[C@@H](O)C2O)N(C)C1` (stereo not given in full) the inhibition was 59.1%.
With `Cc1ccc(NC(=O)[C@@H](CC(C)C)NC(=O)[C@@H]2Cc3ccccc3CN2)cc1` the inhibition was 2.07%.
`CCOC(=O)C(C)Sc1ccc2nnc(CCNS(=O)(=O)c3ccc(C)cc3)n2n1` (stereo not given) showed an inhibition of 1.94%.
`Cc1cc(C(F)(F)F)cc(NNC(=O)NC(=O)c2ccccc2Cl)n1` gave an inhibition of 10.6%.
Work on `COC(CNS(=O)(=O)c1ccc(S(=O)(=O)NC2CC2)cc1)OC` yielded an inhibition of 1.93%.
With `Cc1ccc(S(=O)(=O)NNC(=O)Nc2ccc(Cl)cc2)cc1` the inhibition was 0.2%.
In the case of `COc1cc(SC)ccc1C(=O)NCCOc1ccc(Cl)cc1`, the inhibition is reported as 64.9%.
In the case of `O=C(Nc1ccc(N2CCN(C(=O)c3ccco3)CC2)cc1)c1ccco1`, the inhibition is reported as -1.95%.
In the case of `O=C(Nc1ccc(N2CCN(C(=O)c3ccco3)CC2)cc1)c1ccccc1`, the inhibition is reported as 2.03%.
`NC(=O)CC(NC(=O)Cc1ccc(Br)cc1)c1ccc(NCc2ccccn2)c([N+](=O)[O-])c1` (stereo not given) showed an inhibition of 3.35%.
Work on `O=C(CN1C(=O)S/C(=C/c2cc(Br)cs2)C1=O)N1CCOCC1` yielded an inhibition of 5.49%.
With `COCCNC(=O)c1ccccc1NC(=O)CCSc1ccccc1` the inhibition was -2.26%.
`CCC1CCCCN1Cc1nc2c(c(=O)n(C)c(=O)n2C)n1CCC(C)C` (stereo not given) showed an inhibition of -0.27%.
For `Cc1cccc(-c2oc3ccccc3c2-c2ccc3c(c2)OCO3)c1`, the inhibition was 52.4%.
`COc1ccc(-c2c(-c3cccc(C)c3)oc3ccc(-c4ccc5c(c4)OCO5)cc23)cn1` gave an inhibition of -1.67%.
In the case of `Cc1c(Cl)c([N+](=O)[O-])nn1CCCC(=O)Nc1ccc(Cl)cc1Cl`, the inhibition is reported as 5.86%.
`CC1=NOC(=O)/C1=C\c1ccc(-c2cccc(Cl)c2)o1` gave an inhibition of 60.5%.
For `CC1=NOC(=O)/C1=C\c1ccc(-c2ccc(Br)cc2C(=O)O)o1`, the inhibition was -4.04%.
`Cc1c(NC(=S)Nc2cccc(Cl)c2)c(=O)n(-c2ccccc2)n1C` gave an inhibition of 7%.
For `Cc1cccc(NC(=O)CN2CCN(C(=O)COc3cccc(Br)c3)CC2)c1C`, the inhibition was 1.13%.
For `CCOC(=O)c1sc(NCCNc2nc(C)c(C(=O)OCC)s2)nc1C`, the inhibition was -6.54%.
`COc1ccc(NC(=O)CSc2nc(N)c(C(=O)Nc3ccc(N(C)C)cc3)s2)cc1` gave an inhibition of 15.8%.
Work on `CCOC(=O)c1sc(SCC(=O)Nc2ccc(N(C)C)cc2)nc1N` yielded an inhibition of 1.23%.
`CCOC(=O)CSc1nnc(N)s1` showed an inhibition of -0.59%.
Work on `COc1cccc(CN(C)CC(=O)Nc2c(C)cccc2C(C)C)c1` yielded an inhibition of 1.22%.
Work on `O=C(c1csc2ccccc12)N1CCN(c2ccc(Cl)c(Cl)c2)CC1` yielded an inhibition of 2.65%.
Compound `N[C@@H](Cc1cc(Br)c(O)c(Br)c1)C(=O)O` has an inhibition of 1.75%.
`N[C@@H](Cc1cc(I)c(O)c(I)c1)C(=O)O` gave an inhibition of -4.28%.
For `NC(CS(=O)O)C(=O)O` (stereo not given), the inhibition was 5.82%.
For `N[C@@H](Cc1ccc(N(CCCl)CCCl)cc1)C(=O)O`, the inhibition was -2.59%.
`Cc1ccc(C(=O)NCC(=O)OCC(=O)c2ccc(Cl)s2)cc1` showed an inhibition of 13.4%.
With `O=C(NC1CCSc2ccccc21)c1cc(S(=O)(=O)N2CCOCC2)ccc1F` (stereo not given) the inhibition was -1.41%.
In the case of `O=C(NC1CC1)c1cc(=O)c2ccccc2o1`, the inhibition is reported as -13.4%.
Work on `COc1cc2c(cc1Cl)C(=O)C(F)(c1ccccc1)C(=O)N2` (stereo not given) yielded an inhibition of -6.77%.
Compound `Cc1nnc(SCc2ccc(C(=O)Nc3cc(Cl)ccc3C)cc2)s1` has an inhibition of -1.77%.
Work on `COc1ccc(OC)c(NC(=O)c2ccc(CSc3nnc(C)s3)cc2)c1` yielded an inhibition of 49.4%.
